Experimental data taken from PubChem BioAssay (NCATS).
Where “and” joins values, the source holds several entries; their conditions need not be identical. Equal values may be shown once. Results filed as inconclusive are left out. Entries that show only a call come without a potency. A structure can be active in one record and inactive in another. Calls of active or inactive are those of the source. Unless noted, the call rests on the fitted dose curve; in most records, active means well fitted curve in the direction sought with a large enough effect; inconclusive means small, poorly fitted or top-dose-only effect, or another doubt; inactive means no such curve, though single readings can be large; an effect the other way counts as inactive or inconclusive.

Tests used:
[1] = Primary qHTS for inhibitors of nuclear receptor binding SET domain protein 2 (NSD2) in an RCH-ACV wild type WT cells (2C) (AID 1645877); further: nearly all actives have a fitted effect of over 70% in size; further: potency means the concentration at half of the fitted maximal effect
[2] = biological target: Catechol O-methyltransferase (Homo sapiens) (UniProt P21964); assay: Confirmatory Screen for Target Class Profiling of Small Molecule Inhibitors of Methyltransferases (AID 1745852; calls by dose curve; further: potency means the concentration at half of the fitted maximal effect); details: MTase-Glo luminescence, SAH detection, recombinant enzyme; measured here: COMT max response; stronger effect = lower value
[3] = biological target: Guanidinoacetate N-methyltransferase (Homo sapiens) (UniProt Q14353); assay: as above; details: MTase-Glo luminescence, SAH detection, recombinant enzyme; activity change, negative = inhibition: at 57.3 µM (top of the series) unless noted
[4] = biological target: Nicotinamide N-methyltransferase (Homo sapiens) (UniProt P40261); assay: as above; details: MTase-Glo luminescence, SAH detection, recombinant enzyme; measured here: NNMT max response; stronger effect = lower value
[5] = biological target: Phenylethanolamine N-methyltransferase (Homo sapiens) (UniProt P11086); assay: as above; details: MTase-Glo luminescence, SAH detection, recombinant enzyme; measured here: PNMT max response; stronger effect = lower value
[6] = biological target: Glutathione peroxidase 1 (Homo sapiens) (UniProt P07203); assay: Primary qHTS Assay for Inhibitors of Recombinant Selenoprotein Glutathione Peroxidase 1 (GPX1) (AID 1845191); further: nearly all actives have a fitted effect of over 65% in size; further: potency means the concentration at half of the fitted maximal effect
Outline: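 GR-coupled readout: NADPH consumption tracked by fluorescence, ex 340/em 450 nm, at t=0 and after 15 min at RT. Final mix 10 nM GPX1, 1 mM GSH, 0.5 mM CHP, 0.5 mM NADPH, 100 nM GR, 0.01% BSA, following 30 min enzyme–compound preincubation.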

[7] = biological target: Luciferin 4-monooxygenase (Photinus pyralis) (UniProt P08659); assay: Primary firefly luciferase (FLuc) qHTS assay for identification of artifact compounds. (AID 1845220); further: nearly all actives have a fitted effect of over 60% in size
Outline: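 Titrated compounds were incubated 15 min at RT, protected from light, with luciferin and ATP at 10 uM; reaction started with 10 nM FLuc, luminescence imaged at 5 min, and concentration-response fitted by Hill equation.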

[8] = Primary fluorescence-based thiol-reactive (MSTI) qHTS assay for identification of artifact compounds. (AID 1845221);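 further: thiol-reactive compounds lower the probe fluorescence signal; nearly all actives have a fitted effect of over 65% in size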
Outline: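 A multi-concentration qHTS design tested compounds against 4 uM MSTI, pH 7.4 phosphate-buffered saline. Plates were protected from light for 1 h at room temperature before imaging fluorescence.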

[9] = system: Nanoluciferase (engineered Oplophorus gracilirostris luciferase); assay: Primary Nanoluciferase (NLuc) qHTS assay for identification of artifact compounds. (AID 1845222); further: potency means the concentration at half of the fitted maximal effect;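 on activity, negative = inhibition: NLuc secreted into diluted conditioned medium of S16 cells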
Outline: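 qHTS format, against NLuc in S16 cell-conditioned medium. Nano-Glo substrate 1:100 was added after 15 min at room temperature. Luminescence was taken after a further 5 min.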

[10] = Primary redox qHTS assay for identification of artifact compounds. (AID 1845223)
Outline: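 Redox-cycling detection via DTT (250 uM final) oxidation coupled to Amplex Red (25 uM)/HRP (250 mU/mL) in HBSS. 15 min preincubation plus 30 min after DTT, room temperature. Ex/Em 525/598 nm; 4-parameter Hill fit against DMSO and 10 uM DA3003.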

[11] = biological target: Phospholipid hydroperoxide glutathione peroxidase GPX4 (Homo sapiens) (UniProt P36969); assay: Primary qHTS Assay for Inhibitors of Recombinant Selenoprotein Glutathione Peroxidase 4 (GPX4) (AID 1845192); further: nearly all actives have a fitted effect of over 65% in size; further: potency means the concentration at half of the fitted maximal effect
Outline: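 Steps: GPX4 plus compound, 30 min RT; add GR/GSH/NADPH master mix; start with cumene hydroperoxide; read 340/450 nm fluorescence at 0 and 15 min. Finals were 200 nM GPX4, 1 mM GSH, 0.5 mM CHP, 0.5 mM NADPH, 100 nM GR.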

[12] = NCATS anti-infectives library activity on HEK293 viability as a counter-qHTS vs the C. elegans viability qHTS (AID 1745854)
Outline: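 Cytotoxicity counter-screen to a worm viability qHTS: CellTiter-Glo luminescence read 10 min after reagent addition. Compounds (final up to 41.7 uM, a 1:5 dilution series) incubated 24 hr at 37C with 1,500 HEK293 cells per well; digitonin control.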

[13] = NCATS anti-infectives library activity on the primary C. elegans qHTS viability assay (AID 1745855; calls by dose curve; further: potency means the concentration at half of the fitted maximal effect)
Outline: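 GFP read-out by 488 nm laser cytometry at day 0, 3 and 7, gated on object perimeter, area and peak intensity, scored viability of PE254-GFP-FLuc worms exposed to compound in S medium with bacterial capsules at 21 °C.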

Catechol O-methyltransferase (Homo sapiens), sequence (P21964 whole entry, looked up): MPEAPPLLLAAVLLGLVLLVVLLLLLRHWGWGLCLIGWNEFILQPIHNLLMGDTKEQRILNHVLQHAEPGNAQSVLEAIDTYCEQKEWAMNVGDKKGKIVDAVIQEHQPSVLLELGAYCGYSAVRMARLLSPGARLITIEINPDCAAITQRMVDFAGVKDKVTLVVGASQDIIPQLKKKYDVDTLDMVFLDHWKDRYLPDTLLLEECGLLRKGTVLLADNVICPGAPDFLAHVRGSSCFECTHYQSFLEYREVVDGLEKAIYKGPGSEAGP
Glutathione peroxidase 1 (Homo sapiens), sequence (P07203 whole entry, looked up): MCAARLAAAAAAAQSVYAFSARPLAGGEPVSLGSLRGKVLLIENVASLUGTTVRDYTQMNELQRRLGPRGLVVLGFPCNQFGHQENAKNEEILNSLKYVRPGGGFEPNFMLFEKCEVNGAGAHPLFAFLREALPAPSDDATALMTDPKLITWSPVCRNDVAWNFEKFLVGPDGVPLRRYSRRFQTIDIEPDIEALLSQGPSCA
Phospholipid hydroperoxide glutathione peroxidase GPX4 (Homo sapiens), sequence (P36969 whole entry, looked up): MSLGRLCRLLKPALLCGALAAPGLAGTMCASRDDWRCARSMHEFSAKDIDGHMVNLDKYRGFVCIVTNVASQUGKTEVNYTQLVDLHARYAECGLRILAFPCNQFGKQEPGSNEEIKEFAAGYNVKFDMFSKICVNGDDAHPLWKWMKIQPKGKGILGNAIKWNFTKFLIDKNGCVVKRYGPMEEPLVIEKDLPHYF
Nicotinamide N-methyltransferase (Homo sapiens), sequence (P40261 whole entry, looked up): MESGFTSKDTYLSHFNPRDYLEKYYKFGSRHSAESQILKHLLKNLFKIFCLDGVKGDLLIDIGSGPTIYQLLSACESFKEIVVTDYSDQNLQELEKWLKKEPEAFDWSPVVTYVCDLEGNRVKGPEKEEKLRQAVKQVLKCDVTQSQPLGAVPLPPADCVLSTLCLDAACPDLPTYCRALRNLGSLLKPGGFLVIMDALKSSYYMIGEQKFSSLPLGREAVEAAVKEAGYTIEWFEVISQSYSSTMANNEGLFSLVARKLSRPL
Phenylethanolamine N-methyltransferase (Homo sapiens), sequence (P11086 whole entry, looked up): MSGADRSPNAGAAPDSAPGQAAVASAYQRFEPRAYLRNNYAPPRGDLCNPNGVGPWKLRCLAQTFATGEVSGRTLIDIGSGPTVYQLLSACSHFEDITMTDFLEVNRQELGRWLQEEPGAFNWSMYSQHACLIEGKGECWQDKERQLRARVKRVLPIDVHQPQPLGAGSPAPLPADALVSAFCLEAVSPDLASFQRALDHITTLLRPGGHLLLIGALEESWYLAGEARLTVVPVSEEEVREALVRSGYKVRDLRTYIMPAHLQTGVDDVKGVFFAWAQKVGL

Nc1nc(NCCNc2ncc(-n3ccnc3)c(-c3ccc(Cl)cc3Cl)n2)ccc1[N+](=O)[O-]
Potency [1]: 4.59 µM (active) and inactive
activity [2]: -0.828%
activity change, negative = inhibition [3]: 0%
activity [4]: -47.1%
activity [5]: -4.53%
Potency [6]: inactive
Potency [7]: inactive
Potency [8]: inactive
Potency [9]: 536 nM (active)
Potency [10]: inactive

O=C(c1ccc(Nc2nccc(-c3cc4ccccc4s3)n2)cc1)N1CCC(N2CCCC2)CC1
Potency [1]: 1.63 µM (active) and 1.66 µM (active)
activity [2]: -18.2%
activity change, negative = inhibition [3]: -6.01%
activity [4]: -19.2%
activity [5]: -17.2%
Potency [6]: inactive
Potency [7]: inactive
Potency [8]: inactive
Potency [9]: inactive

OCCCNc1cc(-c2ccnc(Nc3cccc(Cl)c3)n2)ccn1
Potency [1]: 51.7 nM (active) and 33.2 nM (active)
activity [2]: -80.2%
Potency [3]: 10800 nM (active)
activity [4]: -65.5%
activity [5]: -82.3%
Potency [6]: inactive
Potency [8]: inactive
Potency [9]: inactive

COc1cc2c(NC3CCN(C(C)C)CC3)nc(C3CCCCC3)nc2cc1OCCCN1CCCC1
Potency [1]: 11.5 µM (active) and 6.61 µM (active)
activity [2]: -9%
activity change, negative = inhibition [3]: -6.26%
activity [4]: -39.8%
activity [5]: -4.49%
Potency [6]: inactive
Potency [11]: inactive
Potency [7]: inactive
Potency [8]: inactive
Potency [9]: inactive
Potency [10]: inactive

C[C@@]12O[C@@H](C[C@]1(O)CO)n1c3ccccc3c3c4c(c5c6ccccc6n2c5c31)CNC4=O
Potency [1]: 66.1 nM (active)
Potency [6]: inactive

C=CC(=O)Nc1cc2c(Nc3ccc(F)c(Cl)c3)ncnc2cc1OCCCN1CCOCC1
Potency [1]: 1.5 µM (active) and 2.95 µM (active)
Potency [6]: inactive
Potency [11]: inactive

COc1cc(C(C)C)c2c(c1)S(=O)(=O)N(COc1cc(=O)n3cccc(OCCN4CCCCC4)c3n1)C2=O
Potency [1]: 10500 nM (active)
Potency [6]: inactive
Potency [11]: inactive

CCN1CCN(Cc2ccc(-c3cc4c(N[C@H](C)c5ccccc5)ncnc4[nH]3)cc2)CC1
Potency [1]: 7420 nM (active)
Potency [6]: inactive
Potency [11]: 22700 nM (active)

O=C(NC1CCNCC1)c1[nH]ncc1NC(=O)c1c(Cl)cccc1Cl
Potency [1]: 590 nM (active)
Potency [6]: inactive
Potency [11]: inactive

CC(=O)OCC(=O)[C@@]1(O)[C@H](C)C[C@H]2[C@@H]3C=C(C)C4=Cc5c(cnn5-c5ccccc5)C[C@]4(C)[C@@H]3[C@@H](O)C[C@@]21C
Potency [1]: 13.2 nM (active)
Potency [6]: inactive
Potency [11]: inactive

COCCn1c2c([n+](Cc3cnccn3)c1C)C(=O)c1ccccc1C2=O
Potency [1]: 5.9 nM (active)
Potency [6]: inactive
Potency [11]: inactive

Cc1nc2ccc(CN(C)c3ccc(C(=O)N[C@@H](CCC(=O)O)C(=O)O)s3)cc2c(=O)[nH]1
Potency [1]: 59.6 nM (active) and 23.5 nM (active)
Potency [6]: 25.5 µM (active) and inactive and 22.7 µM (active)
Potency [11]: inactive

c1cc(-c2cnn3cc(-c4ccc(OCCN5CCCCC5)cc4)cnc23)ccn1
Potency [1]: 2.91 µM (active) and 3.32 µM (active)
Potency [6]: inactive
Potency [11]: inactive

CC(C)(C)c1cc(C(C)(C)C)c(NC(=O)c2c[nH]c3ccccc3c2=O)cc1O
Potency [1]: 16600 nM (active)
Potency [6]: inactive
Potency [11]: 17800 nM (active)

COc1cc2c(cc1-c1c(C)noc1C)ncc1[nH]c(=O)n([C@H](C)c3ccccn3)c12
Potency [1]: 468 nM (active)
Potency [12]: inactive
Potency [6]: inactive
Potency [7]: inactive
Potency [8]: inactive
Potency [9]: inactive
Potency [10]: inactive

CC[C@H](CO)Nc1nc(NCc2ccccc2)c2ncn(C(C)C)c2n1
Potency [1]: 13200 nM (active)
Potency [6]: inactive
Potency [11]: inactive

CCN(CC)CCCCNc1ncc2cc(-c3cc(OC)cc(OC)c3)c(NC(=O)NC(C)(C)C)nc2n1
Potency [1]: 14.6 µM (active) and 14.8 µM (active)
Potency [6]: inactive
Potency [11]: inactive

CN1CCN(c2ccc3nc(-c4c(N)c5c(F)cccc5[nH]c4=O)[nH]c3c2)CC1
Potency [1]: 1.16 µM (active) and 742 nM (active)
Potency [6]: inactive
Potency [11]: inactive

Cc1cc(Nc2cc(NC(=O)c3c(Cl)cccc3Cl)ccn2)nc(N)n1
Potency [1]: 291 nM (active)
Potency [6]: inactive
Potency [11]: inactive

CN1c2cc(O)c(N=NC(N)=O)cc2CC1S(=O)(=O)O (configuration not stated)
Potency [1]: inactive
Potency [6]: inactive
Potency [11]: inactive

CCN1CCN(CC(=O)Nc2ccc(-c3cccc4c(=O)cc(N5CCOCC5)oc34)c3sc4ccccc4c23)CC1
Potency [1]: 94.4 nM (active) and 257 nM (active)
Potency [6]: inactive
Potency [11]: inactive

Cc1ccc(-c2ncn(-c3ccc(Nc4nccc(-c5cccc(N6CCOCC6)c5)n4)cc3)n2)cn1
Potency [1]: 662 nM (active)
Potency [6]: inactive
Potency [11]: inactive

Cc1nc2cnc3ccc(C#Cc4cccnc4)cc3c2n1-c1ccc(C(C)(C)C#N)cc1
Potency [1]: 8.2 µM (active) and 148 nM (active)
Potency [6]: inactive
Potency [11]: inactive

CC(C)C[C@H](NC(=O)CNC(=O)c1cc(Cl)ccc1Cl)B(O)O
Potency [1]: 93.4 nM (active)
Potency [13]: 1290 nM (active)
Potency [6]: inactive
Potency [11]: inactive

O=c1[nH]c(=O)n(C2CCCO2)cc1F (configuration not stated)
Potency [1]: inactive
Potency [6]: inactive
Potency [11]: inactive

O=C(NCCCNc1nc(Nc2cccc(NC(=O)N3CCCC3)c2)ncc1I)c1cccs1
Potency [1]: 5800 nM (active)
Potency [6]: inactive
Potency [11]: inactive

COc1cc(OC2CCN(C)CC2)ccc1Nc1ncc2c(n1)n(C1CCCC1)c(=O)n2C
Potency [1]: 3720 nM (active)
Potency [6]: inactive
Potency [11]: inactive

CC(=O)SC[C@@H](C)C(=O)N1CCC[C@H]1C(=O)N[C@@H](Cc1ccccc1)C(=O)O
Potency [1]: inactive
Potency [6]: inactive
Potency [11]: inactive

O=C(O)c1ccc2cc(-c3ccc(O)c(C45CC6CC(CC(C6)C4)C5)c3)ccc2c1
Potency [1]: 590 nM (active)
Potency [6]: inactive

C[C@@H](Oc1cc(-n2cnc3ccc(CN4CCN(C)CC4)cc32)sc1C(N)=O)c1ccccc1C(F)(F)F
Potency [1]: 41.7 nM (active)
Potency [6]: inactive
Potency [11]: inactive

COc1c(OCCCN2CCOCC2)ccc2c3n(c(=NC(=O)c4cnc(N)nc4)nc12)CCN3
Potency [1]: 8.4 nM (active) and 60.5 nM (active)
activity, negative = inhibition [6]: -31.4% [at 9.52 µM] (inactive) and 3.3% [at 9.52 µM] (inactive)
outcome [6]: inactive [at 9.52 µM]
activity change, negative = inhibition [11]: -4.71% [at 9.73 µM] (inactive) and -19.4% [at 9.73 µM] (inactive)
outcome [11]: inactive [at 9.73 µM]
activity change, negative = thiol reactive [8]: 32.5% [at 11.5 µM] (inactive)
activity, negative = inhibition [9]: 0.183% [at 11.6 µM] (inactive)
redox activity (% of DA3003) [10]: -6.72% [at 11.5 µM] (inactive)
